Where “and” joins values, the source holds several entries; their conditions need not be identical. Equal values may be shown once. Over roughly 110,000 compounds, “z-score” has its median near -0.1; the highest 2% begin near 2. The sample as a whole holds a higher share of the highest values than the screen did. Calls of active or inactive are those of the source.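 Rule for the calls: active = z-score in the third read window above 3 or below -3; inactive = the rest.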
Target: Metabotropic glutamate receptor 8 (Rattus norvegicus) (UniProt P70579)
Sequence (P70579 whole entry, looked up): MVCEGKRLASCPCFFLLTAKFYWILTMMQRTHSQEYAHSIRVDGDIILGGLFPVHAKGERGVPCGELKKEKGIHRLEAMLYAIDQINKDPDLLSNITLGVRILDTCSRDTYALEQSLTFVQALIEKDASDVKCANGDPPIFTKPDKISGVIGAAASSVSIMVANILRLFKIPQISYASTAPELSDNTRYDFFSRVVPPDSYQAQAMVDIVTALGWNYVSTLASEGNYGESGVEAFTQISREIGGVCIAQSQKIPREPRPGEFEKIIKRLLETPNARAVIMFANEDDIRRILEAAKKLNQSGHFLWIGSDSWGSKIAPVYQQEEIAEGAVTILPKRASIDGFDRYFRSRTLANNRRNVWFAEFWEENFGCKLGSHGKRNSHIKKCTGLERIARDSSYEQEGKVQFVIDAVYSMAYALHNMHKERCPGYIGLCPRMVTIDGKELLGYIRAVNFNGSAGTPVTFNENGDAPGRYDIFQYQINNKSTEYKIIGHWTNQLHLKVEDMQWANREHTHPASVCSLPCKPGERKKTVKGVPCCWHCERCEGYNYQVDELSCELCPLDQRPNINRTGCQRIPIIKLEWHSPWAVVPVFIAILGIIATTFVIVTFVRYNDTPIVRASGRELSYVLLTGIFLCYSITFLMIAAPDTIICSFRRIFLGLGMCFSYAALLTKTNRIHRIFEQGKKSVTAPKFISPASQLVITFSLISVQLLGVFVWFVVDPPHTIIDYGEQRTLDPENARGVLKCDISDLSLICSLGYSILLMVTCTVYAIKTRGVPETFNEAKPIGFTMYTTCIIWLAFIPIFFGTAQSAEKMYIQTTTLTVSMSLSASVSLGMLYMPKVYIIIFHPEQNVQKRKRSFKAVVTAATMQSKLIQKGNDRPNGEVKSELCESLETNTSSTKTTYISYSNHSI
Experiment: mGluR8 Gi/Go-coupled signaling modulation – cell-based, rat, thallium flux, HTS, primary screen (AID 488969)
Details: HEK293 rat mGluR8, GIRK (G protein-gated inwardly rectifying potassium channel) thallium flux, FluoZin2; at 10 µM; stronger effect = higher value; submaximal glutamate (EC20) added with thallium

SMILES | z-score
O=C1N/C(=C\c2ccc(N3CCOCC3)c(F)c2)C(=O)N1Cc1ccccc1 | -0.434
Cc1ccc(S(=O)(=O)N(C)C)cc1NC(=O)COC(=O)CCC(=O)c1ccc(F)cc1 | -0.39
COc1ccc(/C=C2\NC(=S)N(CC3CCCO3)C2=O)c(OC)c1C (configuration not stated) | 2.32
Cc1cccc(-c2nnn(Cc3nnc(NC(=O)c4ccccc4)s3)n2)c1 | -0.0603
C/C(=N/NC(=O)c1ccc2c(c1)OCO2)c1cccc(NC(=O)C(C)(C)C)c1 | -0.191
CC1CCN(S(=O)(=O)c2ccc3c(c2)oc(=O)n3CC(=O)N2c3ccccc3CC2C)CC1 (configuration not stated) | 0.0729
O=C(COc1cccc2cccnc12)N1CCc2ccccc2C1 | 0.452
CC(C)N=c1scc(-c2ccco2)n1/N=C/c1ccc(O)c(O)c1 | 1.68
O=C(CSc1nc(-c2ccco2)cc(C(F)(F)F)n1)NCCc1ccccc1 | 0.104
Cc1ccc(-n2nnnc2-c2cnn(-c3cccc(F)c3)c2C(F)(F)F)cc1 | 0.0555
O=C(NC(=S)Nc1ccccc1N1CCCCC1)c1ccco1 | 5.87 (active)
Cc1nn(-c2ccccc2)c(C)c1/C=N/NC(=O)CSc1nnc(-c2ccccc2)n1-c1ccc(Cl)cc1 | 0.0544
Cn1c(SCC(=O)c2ccc(F)cc2)nnc1-c1ccccc1N | -0.0125
CCCCn1c(SCC(=O)Nc2ccc(OC)cc2)nc2ccc(N3CCOCC3)cc2c1=O | 4.35 (active)
C=CCNC(=S)N/N=C(\C)c1ccc(OC)cc1 | 2.03
O=C(Nc1cc([N+](=O)[O-])ccc1F)c1cccs1 | -0.0753
CCOC(=O)c1cnc2c(C#N)c(C)nn2c1C | 0.0622
CSC1=N/C(=C\c2ccc(Br)o2)C(=O)S1 | 3.73 (active)
CCCC1S/C(=N/N=C/c2ccc(C)cc2)N(Cc2ccc(OC)cc2)C1=O (configuration not stated) | 0.151
CSc1nnc(C2CCCN2)n1C (configuration not stated) | 0.383
O=C(CCNS(=O)(=O)c1ccc2c(c1)CCC(=O)N2)NCc1cccnc1 | -0.489
O=S(=O)(c1ccc(F)cc1)N1CCN(c2ncnc3c2cnn3-c2ccccc2)CC1 | 2.11
CN1CCN(CC(=O)Nc2ccc(Oc3ccccc3)cc2)CC1 | 1.4
S=C(c1ccccc1)N1CCCc2ccccc21 | -0.863
CCOc1ccc(/C=C(\C#N)C(=O)Nc2cccnc2)cc1 | -0.416
O=C(NC(=S)Nc1c(Cl)ccc2nsnc12)c1ccco1 | -0.429

SMILES | z-score
CCCn1c(=N)n(CCOCCOCCn2c(=N)n(CCC)c3ccccc32)c2ccccc21 | 0.012
CCOC(=O)CSc1n[nH]c(NC(=O)c2cccc(C(F)(F)F)c2)n1 | -0.122
Cc1cc(C)cc(NC(=O)CSc2nc3[nH]ncc3c(=O)[nH]2)c1 | -0.54
CCCOc1cccc(-c2cc(-c3n[nH]c(=S)n3CC)c3ccccc3n2)c1 | 4.22 (active)
Cc1ccc(C(=O)NN(C)c2nc3ccccc3nc2C(F)(F)F)cc1 | 0.198
O=C(COC(=O)Cc1c(Cl)cccc1Cl)Nc1ccc(OC(F)(F)F)cc1 | 0.262
CC(=O)Nc1cc(C(F)(F)F)ccc1Oc1cccc(Br)c1 | -0.653
CC1(C)Cc2ccccc2-c2nnc(SCC(=O)N3CCN(c4ccccc4)CC3)n21 | 3.2 (active)
COc1ccc(OC)c(NC(=O)c2ccccc2NS(=O)(=O)c2cccc3cccnc23)c1 | 0.685
COc1ccc2c(c1)c(N=O)c(O)n2C | -0.55
CCN1CCN(C(c2ccccc2)c2nnnn2CCc2ccc(OC)c(OC)c2)CC1 (configuration not stated) | 0.256
O=C(Nc1ccc2c(c1)OCO2)N1CCN(C(=O)C2CCCO2)CC1 (configuration not stated) | 2.05
O=C(O)c1cccc(Nc2ncnc3c2cnn3-c2ccccc2)c1 | -1.14
CCOc1ccc(NC(=O)CNC(=O)c2ccc(OC)c(OC)c2)cc1 | -0.166
O=C(NNC(=S)NCc1ccccc1)c1ccc(OC(F)F)cc1 | 2.12
O=C(NC(=S)NNC(=O)c1cccs1)c1ccco1 | 1.08
CNC(=S)N/N=C(\C)c1cccc([N+](=O)[O-])c1 | -0.339
O=C(Cc1cc(=O)[nH][nH]1)N/N=C/C(Cl)=C/c1ccccc1 | -0.191 and -0.199
COc1ccc2nc(/N=C/c3c(C)[nH]n(-c4ccc(C)cc4C)c3=O)sc2c1 | 15.7 (active)
O=C(Nc1cccc(C(=O)N2CCOCC2)c1)c1ncn[nH]1 | -0.145
O=C(CN1C(=O)c2ccccc2C1=O)NCCc1c[nH]c2ccccc12 | -0.164
Cc1ccc(CNC(=O)COC(=O)CSc2cc(C)c(Br)cc2C)cc1 | 0.22
CCn1c2ccccc2c2cc(/C=N/n3c(C)nnc3C)ccc21 | -1.04
CCOc1[nH]n(-c2ccccc2)c(=O)c1C=Nc1ccc(Cl)cc1 | 0.655
O=C1OCCC1Sc1nc2ccccc2n1Cc1ccccc1 (configuration not stated) | -1.37
CN(C(=O)Nc1ccc(S(=O)(=O)N(C)C)cc1)C1CCCCC1 | -0.0267

SMILES | z-score
O=C(CSCCc1ccccn1)Nc1ccc(Br)cn1 | -0.0969
Cc1ccccc1Nc1nc(-c2ccccc2)c(C(=O)Nc2cccnc2)s1 | 0.177
O=C(NCCSc1c[nH]c2ccccc12)c1ccco1 | 3.57 (active)
COC(=O)[C@@H](NC(=O)Nc1ccc2c(c1)OCCO2)C(C)C | 0.876
O=C(Nc1cc(C(F)(F)F)ccc1N1CCCCC1)c1cccc([N+](=O)[O-])c1 | -0.0811
CCN(CC)S(=O)(=O)c1csc(C(=O)NCc2ccccc2)c1 | 2.45
O=C(Nc1ccc2c(c1)OCO2)C1CCN(Cc2cnn(-c3ccccc3)c2-n2cccc2)CC1 | -0.13
CSc1nc(N2CCOCC2)c2c(c1C#N)CCCCC2 | -0.315
CCOC(=O)C1C(=O)NC(N2CCOCC2)=NC1c1ccco1 (configuration not stated) | -0.222
Oc1ccccc1N1CCN(c2ncccn2)CC1 | 0.0492
Fc1ccc(NC(=S)N2CCCCC2)cc1 | 0.208
Cc1ccsc1C1Nc2ccccc2C(=O)N1O (configuration not stated) | -0.218
FC(F)(F)c1cccc(NC(=S)NCc2ccccn2)c1 | 0.164
O=C(CSc1nc2ccccc2[nH]1)N/N=C/C=C/c1ccccc1[N+](=O)[O-] | -0.487
c1ccc(OCCCN2CCCC2)cc1 | 0.00842
Cc1cccc(-n2c(C)n[nH]c2=S)c1 | -0.139
CCn1cc(C(=O)O)c(=O)c2cc(F)c(N3CCN(S(=O)(=O)c4ccc(Br)cc4)CC3)cc21 | -0.406
O=C(c1cnn2c(C(F)(F)F)cc(-c3ccc4c(c3)OCO4)nc12)N1CCCC1 | -0.369
COc1ccc(N(C)S(=O)(=O)c2c(C)[nH]c(=O)[nH]c2=O)cc1 | 0.02
O=C(CCC(NC(=O)OCc1ccccc1)C(=O)OCC(=O)N1CCCCC1)OCC(=O)N1CCCCC1 (configuration not stated) | 0.254
CCCN(CC(=O)Nc1cc(Cl)cc(Cl)c1)CC(=O)Nc1ccc(F)c(F)c1F | -0.209
COc1ccc(Cc2c[nH]c(=O)[nH]c2=O)cc1 | -0.218
OC(COCC(F)(F)C(F)(F)C(F)(F)C(F)F)Cn1c2ccccc2c2ccccc21 (configuration not stated) | 0.164
COC(=O)c1cc(O)c(OCc2ccccc2)c(O)c1 | -0.276
CN(C)c1ccc(C2C3C(=O)NC(=O)C3ON2c2ccc(Cl)cc2)cc1 (configuration not stated) | 2.58

From PubChem BioAssay AID488969 (Vanderbilt High Throughput Screening Facility, 2010)
